A short description of test [1]: compounds binding Alexa647 anti-His antibody – biochemical, small-molecule microarray, 635 nm fluorescence, artefact control for SMM control protein annotation, primary screen (AID 1128).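 Also: score merges feature fluorescence with signal-to-noise for each printed compound spot.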 As to conditions: higher = more signal.
Test [2] relates to Human papillomavirus type 1a E7 protein (residues 1-88). Briefly: HPV1a E7 small-molecule binders, primary screen, biochemical, small-molecule microarray, residues 1-88, 635 nm (AID 1129). As to conditions: small-molecule microarray binding, fluorescence 635 nm; higher = more signal.
For test [3], the target named is Focal adhesion kinase 1 (Homo sapiens) (UniProt Q05397). Kind of test: PTK2 protein binding on printed compound slides – biochemical, small-molecule microarray, 635/667 nm fluorescence, BSA, DTT, primary screen (AID 1130).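 Also: composite of spot emission at 667 nm and signal to noise over triplicate slides.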 As to conditions: 635 nm fluorescence, higher = more signal.
Chain of Focal adhesion kinase 1 (Homo sapiens) (Q05397 whole entry, looked up): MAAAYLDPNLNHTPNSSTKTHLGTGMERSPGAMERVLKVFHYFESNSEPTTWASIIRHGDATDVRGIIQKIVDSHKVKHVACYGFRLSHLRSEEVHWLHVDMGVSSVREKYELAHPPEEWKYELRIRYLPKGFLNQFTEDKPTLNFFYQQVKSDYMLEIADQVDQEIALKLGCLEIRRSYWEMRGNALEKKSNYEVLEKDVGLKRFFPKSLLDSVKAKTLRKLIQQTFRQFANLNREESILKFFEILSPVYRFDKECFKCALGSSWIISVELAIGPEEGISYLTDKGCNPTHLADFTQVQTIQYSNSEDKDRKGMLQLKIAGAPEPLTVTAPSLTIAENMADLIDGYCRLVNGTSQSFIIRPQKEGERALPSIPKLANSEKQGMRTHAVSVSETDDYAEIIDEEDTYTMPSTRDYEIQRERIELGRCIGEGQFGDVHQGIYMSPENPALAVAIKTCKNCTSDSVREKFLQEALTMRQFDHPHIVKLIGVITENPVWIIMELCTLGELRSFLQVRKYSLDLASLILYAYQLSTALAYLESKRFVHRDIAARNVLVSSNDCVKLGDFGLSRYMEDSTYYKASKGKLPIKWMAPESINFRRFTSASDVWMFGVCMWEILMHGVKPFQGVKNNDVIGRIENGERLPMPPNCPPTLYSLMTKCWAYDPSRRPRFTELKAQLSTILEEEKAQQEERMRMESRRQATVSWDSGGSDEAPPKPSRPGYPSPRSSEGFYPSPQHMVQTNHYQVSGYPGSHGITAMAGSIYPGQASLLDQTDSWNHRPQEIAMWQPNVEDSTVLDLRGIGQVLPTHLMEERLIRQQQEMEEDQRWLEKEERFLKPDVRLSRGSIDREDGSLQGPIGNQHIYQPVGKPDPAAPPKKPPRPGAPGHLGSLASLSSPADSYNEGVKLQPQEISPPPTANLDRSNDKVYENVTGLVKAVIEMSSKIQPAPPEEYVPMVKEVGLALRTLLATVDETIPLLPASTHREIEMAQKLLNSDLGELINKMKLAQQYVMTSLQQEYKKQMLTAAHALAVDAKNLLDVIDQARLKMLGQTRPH
Test [4] has as its system Fibrinogen (Alexa647-labelled). Kind of test: Alexa647-fibrinogen binding to printed small molecules – biochemical, small-molecule microarray, 635/667 nm fluorescence, artefact control for SMM control-protein annotation, profiling panel (AID 1131).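 Also: z-score merges 667 nm fluorescence with per-spot signal-to-noise over triplicate slides.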 As to conditions: fibrinogen-A647 binding fluorescence, higher = more signal.
The target in test [5] is Follistatin (Homo sapiens) (UniProt P19883). Kind of test: FST protein binding to printed compounds – biochemical, small-molecule microarray, 635/667 nm fluorescence, primary screen (AID 1132). As to conditions: 635 nm fluorescence, higher = more signal.
Chain of Follistatin (Homo sapiens) (P19883 whole entry, looked up): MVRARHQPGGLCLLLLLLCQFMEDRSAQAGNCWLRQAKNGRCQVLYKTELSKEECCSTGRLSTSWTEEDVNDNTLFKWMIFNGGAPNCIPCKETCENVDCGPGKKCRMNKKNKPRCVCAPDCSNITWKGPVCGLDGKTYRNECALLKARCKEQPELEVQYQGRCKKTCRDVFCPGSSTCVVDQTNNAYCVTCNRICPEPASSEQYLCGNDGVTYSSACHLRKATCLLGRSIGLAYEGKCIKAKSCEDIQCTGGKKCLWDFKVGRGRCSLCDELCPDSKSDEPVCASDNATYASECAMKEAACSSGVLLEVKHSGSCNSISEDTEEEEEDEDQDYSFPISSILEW
Test [6] addresses Fibroblast growth factor 2 (Homo sapiens) (UniProt P09038). Briefly: basic fibroblast growth factor binding to printed compounds – biochemical, small-molecule microarray, 635/667 nm fluorescence, primary screen (AID 1133). As to conditions: FGF2, fluorescence 635/667, higher = more signal.
Test [7] can be described thus: JC-1 mitochondrial potential readout, lung cancer cells – cell-based, A549, JC-1 fluorescence, basal, 24 h, 100 nL, profiling panel (AID 1138).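 Also: A549 lung adenocarcinoma cells under basal conditions with no added stimulus; test concentration not given here.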 As to conditions: higher = more signal.
The test system of test [8] is Lefty1. Kind of test: Lefty1 protein binding to printed compounds – biochemical, small-molecule microarray, 635/667 nm fluorescence, primary screen (AID 1139). As to conditions: fluorescence 635/667, higher = more signal.
For test [9], the system named is wheat germ agglutinin (Triticum aestivum), Alexa647-labelled. Briefly: Alexa647-WGA lectin binding to printed small molecules – biochemical, small-molecule microarray, 635/667 nm fluorescence, artefact control for SMM control-protein annotation, profiling panel (AID 1140).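 Also: score merges 667 nm feature emission with signal to noise over triplicate slides.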 As to conditions: WGA-A647 binding, 635 nm fluorescence, higher = more signal.
In test [10] the target is Luciferin 4-monooxygenase (Photinus pyralis) (UniProt P08659). Kind of test: inhibition of purified Photinus pyralis luciferase – biochemical, luminescence, purified enzyme, 2006 set, primary screen (AID 1141).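 Also: cell-free assay with purified firefly luciferase at 100 ng per well in PBS; test concentration not given here.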 As to conditions: purified firefly luciferase, SteadyGlo luminescence, 30 min; higher = more signal, called active from +8 up or from −8 down.
Chain of Luciferin 4-monooxygenase (Photinus pyralis) (P08659 whole entry, looked up): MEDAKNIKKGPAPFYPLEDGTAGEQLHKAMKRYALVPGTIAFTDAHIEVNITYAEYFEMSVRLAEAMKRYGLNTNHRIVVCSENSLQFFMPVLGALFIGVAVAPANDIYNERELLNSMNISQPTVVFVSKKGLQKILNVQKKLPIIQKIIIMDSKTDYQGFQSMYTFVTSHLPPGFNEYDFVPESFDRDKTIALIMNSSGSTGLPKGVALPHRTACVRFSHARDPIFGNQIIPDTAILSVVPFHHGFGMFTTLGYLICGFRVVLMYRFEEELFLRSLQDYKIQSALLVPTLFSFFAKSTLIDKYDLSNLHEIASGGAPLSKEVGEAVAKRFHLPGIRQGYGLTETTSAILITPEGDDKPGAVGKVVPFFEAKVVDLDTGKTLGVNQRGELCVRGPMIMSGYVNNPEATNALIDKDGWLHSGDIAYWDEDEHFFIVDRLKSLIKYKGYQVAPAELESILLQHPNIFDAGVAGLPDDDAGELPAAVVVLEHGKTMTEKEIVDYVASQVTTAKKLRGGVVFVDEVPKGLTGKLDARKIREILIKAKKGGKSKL
Test [11] deals with Wnt5a (protein binding on small-molecule microarray). Briefly: small molecules binding Wnt5a protein – biophysical, small-molecule microarray, 635/667 nm fluorescence, primary screen (AID 1142).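 Also: fluorescence read at 667 nm with signal to noise per printed feature.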 As to conditions: 635 nm fluorescence, higher = more signal.
A short description of test [12]: ATP-based viability of Huh7 replicon cells – cell-based, CellTiter-Glo luminescence, basal, 48 h, cytotoxicity control for HCV replication inhibitor project, primary screen (AID 1143).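 Also: Huh7 hepatoma cells carrying a hepatitis C replication reporter with no stimulus; test concentration not given here.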 As to conditions: higher = more signal, called active from +8 up or from −8 down. Background: Replicon systems follow genome replication, usually without infectious particles.
The nature of test [13]: Pseudomonas biofilm growth suppression – PAO1 strain, BacTiter-Glo luminescence, LB-PBS, primary screen (AID 1144). As to conditions: P. aeruginosa PAO1 biofilm, 12 h, higher = more signal.
Test [14] is described as follows: basal CRE-LacZ reporter activity in PC12 – cell-based, unstimulated, primary screen (AID 1145). As to conditions: no forskolin, luminescence, 4.5 h, higher = more signal, called active from +8 up or from −8 down.
The nature of test [15]: forskolin-driven CRE-LacZ activity in PC12 – cell-based, CRE-LacZ reporter, forskolin-stimulated, primary screen (AID 1146).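 Also: PC12 cells with 6xCRE LacZ reporter stimulated by forskolin 10 µM; beta-galactosidase reporter signal reflecting CREB driven transcription.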 As to conditions: luminescence, 4.5 h, higher = more signal, called active from +8 up or from −8 down.
The target of test [16] is Streptavidin (Streptomyces avidinii) (UniProt P22629). Kind of test: compounds binding control protein streptavidin – biophysical, small-molecule microarray, 635/667 nm fluorescence, artefact control for SMM compound annotation, primary screen (AID 1147).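 Also: signal reflects streptavidin binding to arrayed compounds as a control protein.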 As to conditions: higher = more signal.
Chain of Streptavidin (Streptomyces avidinii) (P22629 whole entry, looked up): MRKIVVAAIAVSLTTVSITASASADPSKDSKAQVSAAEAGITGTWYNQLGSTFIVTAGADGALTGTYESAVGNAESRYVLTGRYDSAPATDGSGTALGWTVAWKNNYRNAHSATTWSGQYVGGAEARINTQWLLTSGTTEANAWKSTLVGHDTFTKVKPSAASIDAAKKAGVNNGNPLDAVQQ
Test [17] in a line: probe aInhba binding on compound microarray – biochemical, small-molecule microarray, 635/667 nm fluorescence, primary screen (AID 1148).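 Also: score merges 667nm spot fluorescence with signal-to-noise for antibody binding to printed compounds.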 As to conditions: higher = more signal.
Test [18] has as its target Torsin-1A (Homo sapiens) (UniProt O14656). Briefly: TOR1A wild-type binding on microarray – cell lysate, small-molecule microarray, lysate, 635/667 nm, primary screen (AID 1149). As to conditions: COS7 hTOR1A-WT lysate, 635 nm fluorescence, higher = more signal.
For test [19] the target is unchanged. Briefly: torsin A mutant lysate binding on microarrays – cell lysate, small-molecule microarray, COS7 lysate, 635/667 nm fluorescence, primary screen (AID 1150).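 Also: score pools 667 nm emission and signal to noise measuring lysate protein binding.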 As to conditions: COS7 hTOR1A mutant lysate, 635 nm fluorescence, higher = more signal.
The test system of test [20] is Sonic hedgehog protein (Shh). Briefly: Sonic hedgehog microarray binding compounds – biochemical, small-molecule microarray, 635/667 nm fluorescence, primary screen (AID 1151).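 Also: Shh protein binding to compounds spotted on small-molecule microarray slides; score combines spot fluorescence intensity with signal-to-noise across triplicate slides.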 As to conditions: 635 nm fluorescence, higher = more signal.

Calls of active or inactive are those of the source. Unless noted, no rule for the calls is given here.

Experimental findings from PubChem BioAssay are described below.

Chain of Torsin-1A (Homo sapiens) (O14656 whole entry, looked up): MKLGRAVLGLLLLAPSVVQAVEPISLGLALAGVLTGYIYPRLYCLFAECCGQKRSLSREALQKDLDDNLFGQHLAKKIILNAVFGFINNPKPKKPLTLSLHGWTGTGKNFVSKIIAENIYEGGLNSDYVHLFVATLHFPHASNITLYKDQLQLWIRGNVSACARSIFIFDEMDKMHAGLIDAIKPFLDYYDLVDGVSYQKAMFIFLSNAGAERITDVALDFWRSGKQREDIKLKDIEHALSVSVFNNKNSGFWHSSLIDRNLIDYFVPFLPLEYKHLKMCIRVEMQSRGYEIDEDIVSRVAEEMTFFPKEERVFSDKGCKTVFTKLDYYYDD
Chain of Fibroblast growth factor 2 (Homo sapiens) (P09038 whole entry, looked up): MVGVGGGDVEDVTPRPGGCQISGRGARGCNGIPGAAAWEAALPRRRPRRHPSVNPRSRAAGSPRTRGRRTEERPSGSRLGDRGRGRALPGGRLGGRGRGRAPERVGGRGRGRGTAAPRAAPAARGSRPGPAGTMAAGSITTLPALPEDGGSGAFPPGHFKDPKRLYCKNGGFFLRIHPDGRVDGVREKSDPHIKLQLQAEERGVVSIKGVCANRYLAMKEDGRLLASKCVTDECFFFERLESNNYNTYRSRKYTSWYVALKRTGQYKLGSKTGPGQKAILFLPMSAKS

Turning to `CCCC=C(CCC)[C@@H](NP(=O)(c1ccccc1)c1ccccc1)c1ccc(C(F)(F)F)cc1`, the composite z-score in [1] was 0.74; in test [2], 0.811; in test [3] it was 0.666; in [4] it was 0.47; in test [5], -0.683; in [6], -0.265. For the same compound, the composite z-score was 0.57 in test [8]; 0.255 in [9]; 0.71 in test [11]; 0.0838 in test [16]; -0.0833 in [17]; 0.316 in test [18]. Besides, the composite z-score is 0.0932 in test [19] and -0.395 in [20]. Moreover, the z-score is 0.365 in [7]; 2.55 (inactive) in test [10]; -0.407 (inactive) in test [12]; 0.592 (inactive) in test [13]; 0.0041 (inactive) in [14]; 0.0568 (inactive) in test [15].
As to `CC(C)CN1C(=O)[C@@]2(Cc3ccccc31)c1ccccc1C(=O)N(Cc1ccccc1C(F)(F)F)[C@H]2c1ccc(CO)cc1`, the composite z-score in test [1] is -0.372; in test [2], -1.18; in test [3], -0.315; in [4], -0.921; in test [5] it was -0.596; in test [6] it was -0.425. The composite z-score in test [8] was 0.636; in test [9], -0.0876; in test [11] it was -0.331; in test [16], -0.0961; in test [17], -0.182; in [18] it was -2.38. Also, the composite z-score in test [19] was -0.727; in [20], -0.875. Also, the z-score in test [7] was 0.39; in test [10], 1.11 (inactive); in test [12], -2.54 (inactive); in test [13] it was -1.53 (inactive); in test [14], 0.0655 (inactive); in [15] it was -0.416 (inactive).
On to `COc1ccc([Si](C)(C)[C@@H]2[C@@H](CCn3cc([C@H](O)c4ccccc4)nn3)O[C@]3(C(=O)N(Cc4ccc(N5CCOC5=O)cc4)c4ccccc43)[C@H]2C)cc1`, for which the composite z-score in test [1] was 0.551; in test [2] it was 1.06; in test [3], -0.0646; in test [4], 0.851; in test [5], 1.07; in test [6], 1.04. For the same compound, the composite z-score in test [8] is 1.14; in [9], 0.616; in [11], 0.127; in [16], 0.204; in test [17] it was -0.128; in test [18] it was 1.15. The composite z-score turned out to be 1.14 in test [19] and 1.85 in test [20]. In addition, the z-score in test [7] is 0.708; in test [10], 0.82 (inactive); in test [12], -3.81 (inactive); in [13] it was -0.41 (inactive); in test [14], -0.0533 (inactive); in [15] it was -0.0224 (inactive).
As to `COc1cc2c(cc1OC)CN(C(=O)[C@H]1[C@@H]3C(=O)O[C@@H](c4ccccc4)[C@@H](c4ccccc4)N3[C@@H](c3ccc(OCCO)cc3)[C@]13C(=O)Nc1ccc(C#CC4(O)CCCCCC4)cc13)CC2`, the composite z-score in test [1] is 1.91; in [2] it was 1.21; in [3] it was -0.109; in test [4] it was 0.819; in [5] it was 1.46; in [6] it was 1.38. In addition, the composite z-score amounted to 1.35 in test [8]; 1.18 in [9]; 0.928 in [11]; 1.54 in test [16]; 1.23 in test [17]; 0.765 in test [18]. The composite z-score in test [19] stood at 1.85; in test [20], 1.96. Further, the z-score in test [7] was -1.42; in test [10], -1.15 (inactive); in test [12], -0.425 (inactive); in [13] it was -1.33 (inactive); in test [14], -0.438 (inactive); in test [15], 0.195 (inactive).
`COc1ccc([Si](C)(C)[C@H]2[C@H](CCn3cc(CCO)nn3)O[C@@]3(C(=O)N(Cc4ccc(N5C(=O)c6cccc7cccc5c67)cc4)c4ccccc43)[C@@H]2C)cc1`: the composite z-score was determined as 1.12 in [1]; 1.2 in test [2]; 0.379 in test [3]; 0.431 in test [4]; 1.23 in test [5]; 0.949 in test [6]. The composite z-score in test [8] was 1.31; in [9] it was 0.578; in test [11] it was 0.426; in [16], 0.798; in test [17], -0.0933; in [18], 0.316. Moreover, the composite z-score in [19] was 0.238; in [20], 2.08. Moreover, the z-score in [7] is -0.932; in test [10], 0.303 (inactive); in test [12], -7.91 (inactive); in test [13] it was -0.152 (inactive); in [14] it was 1.12 (inactive); in [15], -0.213 (inactive).
